Source: PubChem (Corson Lab, School of Medicine, Indiana University)
The full list was thinned out, with hits kept by preference.
FECH inh – inhibitors of human ferrochelatase; purified FECH, Ni-mesoporphyrin absorbance 550 nm; calls only at 10 µM (by protocol); P22830; actives 3.3% (n = 20,000);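 active = enzyme reaction rate more than 3 SD below the solvent-only control wells on the same plate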;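 also: lower slope than DMSO wells means FECH inhibition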
Target sequence (P22830 whole entry, looked up): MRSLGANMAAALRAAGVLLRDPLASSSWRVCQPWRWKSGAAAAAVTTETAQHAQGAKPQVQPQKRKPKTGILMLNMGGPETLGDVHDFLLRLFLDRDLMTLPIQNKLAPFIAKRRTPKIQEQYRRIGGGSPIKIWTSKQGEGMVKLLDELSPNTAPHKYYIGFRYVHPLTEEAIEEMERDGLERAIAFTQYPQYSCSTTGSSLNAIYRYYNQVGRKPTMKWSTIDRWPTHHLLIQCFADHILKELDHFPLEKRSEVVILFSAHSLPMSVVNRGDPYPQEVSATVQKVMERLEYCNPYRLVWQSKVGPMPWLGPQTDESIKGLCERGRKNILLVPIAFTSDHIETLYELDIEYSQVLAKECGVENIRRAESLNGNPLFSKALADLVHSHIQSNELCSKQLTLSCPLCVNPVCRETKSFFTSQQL
Large screens that a line does not name were inactive.

Cc1ccc(NCc2cc(=O)n3[nH]c(-c4ccc(C(C)(C)C)cc4)nc3n2)cc1Cl	none
CCC(C)N1C(=O)c2c(NC(C)=O)c3cc(F)ccc3n2CC1(C)C(=O)NC1CCCCC1 (centres undefined)	none
Oc1ccc(C(O)CNc2nccc(CCC(F)(F)F)n2)cc1 (centres undefined)	none
COc1ccc(S(=O)(=O)N2CCN(c3cc(-c4cccc(F)c4)ncn3)CC2)cc1Cl	none
O=C1CN(Cc2ccc(F)cc2Cl)S(=O)(=O)c2ccccc2N1Cc1ccccc1F	none
CCOc1ccc(NCc2cc(=O)n3[nH]c(NCc4ccccc4)nc3n2)cc1	none
O=C(CSc1cc(N2CCCCC2)ncn1)NC1CCCC1	FECH inh active
CCOC(=O)c1cc2ccsc2n1CC(=O)Nc1cc(F)ccc1F	none
CCc1ccc(NC(=O)Nc2ccc(Sc3cc(CC)nc4nc(C)nn34)cc2)cc1	none
Cc1ccc2[nH]c(CCC(=O)N3CCC4(CCCO4)CC3)nc2c1C	none
Cc1cccc(NC(=O)CN2CCN(Cc3ccc(F)cc3)S2(=O)=O)c1	none
CCOC(=O)Cn1c(=O)n(-c2ccc(F)cc2)c2nc(-c3ccc(C)cc3C)nc(C(N)=O)c21	none
O=C(CCCn1nnc(-c2ccc(F)cc2)n1)Nc1cnc2n1CCCC2	none
CCOC(=O)CCc1c(C)nc2nc(CNc3ccccc3Cl)[nH]n2c1=O	none
CCOC(=O)CCC(=O)Nc1cc(C)nn1-c1ncnc2c1cnn2-c1cccc(Cl)c1	none
CN(C)c1ncccc1CNC(=O)Cc1ccc(O)c(Cl)c1	none
COc1ccc(C(=O)Nc2nc3n(n2)C(c2c(F)cccc2Cl)C=C(c2ccccc2)N3)cc1 (centres undefined)	none
c1coc(-c2cc(C3CCN(Cc4nc(-c5ccco5)no4)CC3)[nH]n2)c1	none
COc1ccc(NS(=O)(=O)c2cc(N3C(=O)CCS3(=O)=O)ccc2OC)cc1Cl	none
CCN(CC)S(=O)(=O)c1cc(N2C(=O)CCS2(=O)=O)ccc1C	none
Cc1cccc(CN2CCN(CC(=O)Nc3ccc(F)cc3)S2(=O)=O)c1	FECH inh active
O=C(CN1C(=O)c2ccccc2S1(=O)=O)Nc1ccc(Cl)cc1C(F)(F)F	none
COC(Cn1ccnc1-c1ccnc2ccccc12)c1cccs1 (centres undefined)	none
CCOC(=O)Cc1ccc(NC(=O)Nc2ccc(Sc3cc(CC)nc4nc(C)nn34)cc2)cc1	FECH inh active
Cc1cc(N2CCOCC2)nc(N2CCN(S(=O)(=O)c3cccc(Cl)c3)CC2)n1	none
O=C(C1CCN(c2ccc(-c3cccs3)nn2)CC1)N1CCN(Cc2ccccc2)CC1	none
CCCc1c(C)nc2nc(-c3ccco3)[nH]n2c1=O	none
Cc1cccc(NC(=O)CN2CCN(Cc3ccc(F)cc3Cl)S2(=O)=O)c1	FECH inh active
CC(C)Cc1ncc2c(n1)CN(C(=O)Cn1ncnn1)C2	none
Cc1cccc(-c2nc3nc(CN4CCCCC4)cc(=O)n3[nH]2)c1	none
Cn1nnc(-c2ccc(C(=O)Nc3cnc4n3CCCC4)cc2)n1	FECH inh active
NS(=O)(=O)c1ccc(NC(=O)c2cc(-c3ccc(Cl)cc3)on2)cc1	FECH inh active
Cc1ccc(-n2ncc3c(-n4nc(C)cc4NC(=O)CCC4CCCC4)ncnc32)c(C)c1	none
O=S1(=O)N(Cc2ccccc2Cl)CCCN1Cc1ccc(F)cc1Cl	FECH inh active
Cc1ccc(C(=O)NCc2cccnc2N2CCCN(C)CC2)c(O)c1	none
Cc1ccc(NC(=O)N2CCC(n3c(C)nc4cccnc43)CC2)cc1Cl	none
CCn1cc(CN(Cc2cc3c(cc2Cl)OCO3)CC(C)C)cn1	none
CC(=O)N1c2ccc(S(=O)(=O)N3CCOCC3)cc2CC1C(=O)N1CCOCC1 (centres undefined)	none
COc1cc2c(=O)n(Cc3ccc(C(=O)NC(C)C)cc3)c(=O)n(CC(=O)NC(C)C)c2cc1OC	none
COc1ccc(CN(Cc2cccc(F)c2)C(=O)C2CCOC2)cc1 (centres undefined)	none
COC(=O)C1CCN(S(=O)(=O)c2cc(N3C(=O)CCS3(=O)=O)ccc2C)CC1	FECH inh active
COc1ccc(CC2CN(Cc3ccnc(C(C)C)n3)CCO2)cc1 (centres undefined)	none
CN1CCC2(CC1)CCN(S(=O)(=O)Cc1ccccc1Cl)C2	none
Cc1ccc(N2C(=O)CCS2(=O)=O)cc1S(=O)(=O)Nc1cccc(C)c1C	none
Cc1ccc(NC(=O)CN2CCCC(OCc3ccccn3)C2)cc1C (centres undefined)	FECH inh active
O=C(c1cccc(Cl)c1)N1CCN(S(=O)(=O)c2cc3c4c(c2)CCN4C(=O)CC3)CC1	none
Cc1ccc(NC(=O)CN2CCCN(Cc3cccc(C)c3)S2(=O)=O)cc1	FECH inh active
CCN(CC)C(=O)Cn1cc(-c2nc(-c3ccccc3C)no2)nn1	none
O=C(CN1CCCN(Cc2cccc(F)c2)S1(=O)=O)Nc1ccc(F)cc1	none
CC(=O)c1ccc(NC(=O)c2nc3ccccc3n(C)c2=O)cc1	none
O=S(=O)(NCc1ccccc1)N1CCCC(OCc2ccccn2)C1 (centres undefined)	none
Cc1cc(C)cc(Nc2nc(N3CCN(C)CC3)nc3c2cnn3-c2ccccc2)c1	none
NS(=O)(=O)c1ccc(NC(=O)c2nn(-c3cccc(Cl)c3)ccc2=O)cc1	none
Cc1cccc(-c2noc(CN(C)Cc3cccn3-c3nccs3)n2)c1	none
Cc1cccc(C)c1C(=O)N1CC[C@@](C)(O)[C@@H](Cc2ccccc2)C1	FECH inh active
Cc1cc(N2CCCC2)nc(Nc2ccc(NC(=O)c3ccc(I)cc3)cc2)n1	none
CCOc1ccc(CC(=O)Nc2cc(N3CCCS3(=O)=O)ccc2OC)cc1	none
CCN(CC)c1ncccc1CNC(=O)c1cc(=O)[nH]c2ccccc12	none
C=CCOc1cccc(NC(=O)CN2c3ccc(Br)cc3-c3ccccc3S2(=O)=O)c1	none
CCn1ncnc1-c1c(-c2ccccc2)ncn1CCCSC	none
CCc1ccc(N2C(=O)N(Cc3cc(F)cc(F)c3)c3ccccc3S2(=O)=O)cc1	FECH inh active
COc1ccccc1N1CCN(Cc2cc(=O)n3[nH]c(-c4cccc(C)c4)nc3n2)CC1	FECH inh active
CCC1CN(Cc2nc(C)n3ccccc23)CCN1C(C)C (centres undefined)	none
Cc1cc(N(C)C)nc(N2CCN(S(=O)(=O)c3cccc(Cl)c3)CC2)n1	none
CCCc1ccc(S(=O)(=O)NCCn2c(-c3ccc(F)cc3)nc3cccnc32)cc1	none
Cc1cccc(N(Cc2nc3nc(C)cc(C)n3n2)C(=O)c2ccc(C(C)(C)C)cc2)c1	FECH inh active
Cc1ccc(Cl)cc1NC(=O)CN1CCCN(Cc2ccccc2)S1(=O)=O	none
CCn1cc(C(=O)N(Cc2ccccn2)CC(C)C)c(=O)c2ccc(C)nc21	none
COc1ccc(Cl)cc1NCc1cc(=O)n2[nH]c(-c3ccc(C(C)(C)C)cc3)nc2n1	FECH inh active
O=C(c1cnccn1)N1CC[C@@H](c2ccc3ccccc3c2)[C@H](O)C1	none
COC(=O)c1ccc(NC(=O)c2nc3ccccc3n(C)c2=O)cc1	none
CC(C)N(Cc1cccc(Cl)c1)Cc1cnn(C)c1	none
O=C1CN(Cc2ccc(F)cc2)S(=O)(=O)c2ccccc2N1Cc1ccccc1	none
CCc1ccc(C2=C(C)C(=O)N(CC(=O)Nc3ccc(C)c(F)c3)S2(=O)=O)cc1	none
Cc1ccc(Cl)c(CN2CCC(Cc3nnc(CO)n3C)CC2)c1F	FECH inh active
Cc1ccc(CNC(=O)C2(C)Cn3nc(C(=O)NC4CCCC4)cc3C(=O)N2C)cc1 (centres undefined)	none
CN1CCN([C@H]2CN(C3CCN(C(=O)c4ccccc4)CC3)C[C@@H]2O)CC1	none
Cc1cccc(-c2ccc(N3CCC(C(=O)NCC4CCCO4)CC3)nn2)c1 (centres undefined)	none
COCc1c(-c2n[nH]c(CCc3ccccc3)n2)noc1C	none
COc1ccc(CC(=O)Nc2ccccc2Sc2cc(C)nc3nc(-c4ccccc4)nn23)cc1	none
